Source: PubChem BioAssay (National Center for Advancing Translational Sciences (NCATS))
Rows were chosen to be rich in hits. Some 6.2% of all compounds tested hit in one or more screens of this group.
HCMV inh: human cytomegalovirus inhibition. activity change, negative = inhibition, % at 57.5 µM. HFF cells, HCMV-luciferase reporter, 72 h; active compounds read low. AID 1259415. 410,000 tested, 4.5% active; in the data active means activity change below about -60%; inconclusive means no clear call, values can overlap the other calls; inactive means above about -39%
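Screen run at 2 compound doses on HFFs infected with reporter HCMV, MOI 1 PFU/cell. Luciferase activity from cell lysates at 72 h post infection gave inhibition relative to buffer-only and Salinomycin wells.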
FMDV inh: antivirals against foot and mouth disease virus; Potency, µM (top dose mostly 57.9 µM), usual class: inhibitors; 410,000 tested, 1.2% active; FMDV antiviral cell-based qHTS; calls by dose curve; tested in HEK293T cells; further: read-out not given here; nearly all actives have a fitted effect of over 45% in size
Lassa entry inh: blocks Lassa virus binding to or entry into cells; Potency, µM (series often up to 37.9 µM), usual class: inhibitors; 300,000 tested, 1.2% active; AID 540256; Lassa virus pseudotype entry inhibition, cell reporter; calls by dose curve; tested in HEK293 cells; further: nearly all actives have a fitted effect of over 50% in size
MARV entry inh: inhibitors of Marburg virus binding or cell entry; Marburg virus pseudotyped entry inhibition, cell reporter; Potency, µM (highest dose often 37.8 µM), actives largely listed as inhibitors; 300,000 tested, 1.8% active; AID 540276; calls by dose curve; tested in HEK293 cells
Numbers stand for hits; 0 = inactive; ? = inconclusive; - = no result shown; ! = not active in a repeat.

SMILES	HCMV inh	FMDV inh	Lassa entry inh	MARV entry inh
C=CCn1c(-c2ccc(S(=O)(=O)N3CCOCC3)cc2)csc1=Nc1ccccc1	0	?	?	0
CCC(=O)N1CCc2cc(CNS(=O)(=O)c3c(C)cc(C)cc3C)ccc21	0	0	0	-
C/C(=N\Oc1cccc(F)n1)c1ccc(Cl)cc1Cl	0	0	?	0
Cc1c(N=C2C=C(Br)C(=O)C(Br)=C2)c(=O)n(-c2ccccc2)n1C	0	0	0	0
Cc1c(C(=O)N(C)C2CCOC2)sc2ncnc(NCC3(c4ccccc4)CCOCC3)c12 (stereo not given)	-	0	-	-
O=C(Nc1ccc(F)cc1)Nc1csc2ccccc12	-75	0	?	?
COC(=O)C1=C(C)N(Cc2ccc(C(F)(F)F)cc2)C(=NCc2ccccc2)NC1c1cccc(F)c1 (stereo not given)	-99	-	-	-
CCc1ccccc1NC(=O)c1ccc(F)c(S(=O)(=O)N2CCN(c3cccc(Cl)c3)CC2)c1	0	?	0	-
CCC1(CC)C(=O)NC(=O)NC1=NCCc1ccc(O)cc1	-68	0	0	0
COc1ccc2sc(N(CCN(C)C)C(=O)/C=C/c3cccs3)nc2c1	-76	?	-	-
Oc1ccccc1-c1nc(NC2CCCC2)c2ccccc2n1	0	0	-	-
Cc1ccc(CNC(=O)c2ccc(COc3ccccc3)cc2)cc1	-63.4	0	?	0
Fc1ccc(NC(=S)NCc2ccccc2Cl)cc1	-70	0	0	0
CNC[C@@H](CC1CCCCC1)NC[C@H](CC(C)C)NCCc1cccc(C(F)(F)F)c1	-99	?	-	-
O=C1C(Cl)=C(NCCN2CCOCC2)C(=O)c2ncccc21	-	15.8µM	-	-
Cc1ccc(C=Nc2ccc(N(C)C)cc2)o1	-75.7	0	?	0
COc1ccc2oc(-c3ccc(C)c(NC(=O)c4ccc(N5CCOCC5)c([N+](=O)[O-])c4)c3)nc2c1	-81.2	0	0	0
COC(=O)CCNC(=O)NC(CCC(C)C)c1c(-n2cccc2)sc2c1CCN(C)C2 (stereo not given)	?	0	?	-
CNC(=O)c1cc(C(=O)c2ccc(Cl)cc2)c[nH]1	0	0	0	0
CCOC(=O)c1ccc(N2C(=O)c3[nH]nc(-c4ccccc4)c3C2c2cccs2)cc1 (stereo not given)	-98	0	?	?
C=CCOC(=O)/C(=C\c1ccccc1)NC(=O)c1ccc(C)cc1	-67	0	-	-
CCOC(=O)N1CCc2c(sc3c2c(=O)n(-c2ccc(Cl)cc2)c(=O)n3CC(C)C)C1	-65.5	0	0	0
CCc1ccccc1NC(=O)CSc1nc2c(c(=O)[nH]1)CN(Cc1ccccc1OC)CC2	0	0	0	0
COc1ccc(F)c(CN2CCC3(CCC(CNC(=O)c4cc(C)nn4C)O3)CC2)c1 (stereo not given)	-	0	-	-
O=[N+]([O-])c1ccc(N/N=C2/CCCCC2c2ccccn2)cc1 (stereo not given)	0	0	?	1.1µM
SMILES	HCMV inh	FMDV inh	Lassa entry inh	MARV entry inh
Oc1c(CN2CCN(c3ccccc3)CC2)cc(Br)c2cccnc12	-70.3	?	-	-
COc1ccc(Nc2ccnc3ccccc23)cc1	?	0	0	?
O=C(NCC1CCC2(CCN(Cc3cnn(-c4ccc(F)cc4)c3)CC2)O1)c1ccccc1 (stereo not given)	-	0	-	-
O=C(N/N=C/c1cc(Br)c(O)c(Br)c1O)c1ccc2c(c1)OCCO2	-81.8	0	?	0
Cc1cc(C(=O)N2CCOc3ccc(CN4CCC(Oc5cccnc5)CC4)cc3C2)c(C)o1	-	0	-	-
COc1ccc(C(=O)NNC(=O)c2ccc3ccccc3n2)cc1	-88.5	0	?	?
CC(C)Cc1ccc(C(C)C(=O)Nc2nccs2)cc1 (stereo not given)	0	-	0	?
CC(O)(c1cccc(F)c1)c1nc(-c2cccc(C(F)(F)F)c2)cs1 (stereo not given)	0	0	-	-
NCCCS(=O)(=O)O	?	0	?	8.2µM!
Cc1cnc(CNc2ccnc(-c3cccc(NS(C)(=O)=O)c3)n2)cn1	-	0	-	-
COC(=O)C1CCN(c2csc3ccc(Cl)cc3c2=O)CC1	0	0	0	-
O=C(NCC1CCN(Cc2ccc(Cl)cc2)CC1)C1CCCN(c2ncnc3c2nc2n3CCCCC2)C1 (stereo not given)	-79	10µM	-	-
Nc1nc(Sc2ccc([N+](=O)[O-])c3nonc23)c2[nH]cnc2n1	-85.0	?	?	?
CCOC(=O)c1c(Nc2ccc(C)cc2)nnc(-c2ccccc2)c1-c1ccccc1	0	0	0	0
NC(=O)CSc1nnc(Cn2cnc3ccccc32)o1	0	0	-	-
c1ccc(/N=C2\N=C(Nc3ccccn3)c3ccccc32)nc1	-98.8	0	?	?
COc1ccc(CCNC(=O)C2CCN(S(=O)(=O)c3c(C)noc3/C=C/c3ccc(C)cc3)CC2)cc1OC	0	0	0	-
CCOC(=O)N1CCN(c2ncnc3scc(-c4ccccc4)c23)CC1	0	0	0	?
CNC(=S)NC1CC2CCCC(C1)N2Cc1ccc(C)cc1 (stereo not given)	0	0	0	4.6µM
CCOC(=O)/C(=C\c1ccc(Cl)cc1)c1nc2sc(C)c(C)c2c(=O)[nH]1	-75	10µM	?	?
CCN(Cc1ccccc1)S(=O)(=O)c1ccc(C(=O)N(CCCN(C)C)c2nc3ccc(F)cc3s2)cc1	-80	0	?	?
CC(OC(=O)c1ccccc1NS(=O)(=O)c1cccc(C(F)(F)F)c1)C(=O)N(C)Cc1ccccc1 (stereo not given)	?	0	?	7.1µM
CN(C)C(=O)c1ccc(S(=O)(=O)NCc2ccccc2Cl)s1	0	0	0	-
CC(C)(C)c1csc(NC(=O)CSc2nc3ccccc3c(=O)[nH]2)n1	-106.9	0	0	0
CCc1nc2ccc(C(=O)NCc3ccc4c(c3)OCO4)cn2c1N(C)CCC(C)C	0	0	-	-
SMILES	HCMV inh	FMDV inh	Lassa entry inh	MARV entry inh
Cc1cc(C)c2cc(CN(CC3CCCO3)C(=S)NCc3ccco3)c(=O)[nH]c2c1 (stereo not given)	?	0	0	0
COc1cc(-c2ccc(Cl)cn2)cc2c1OCCN(C(=O)c1ccccc1-n1cccn1)C2	-	0	-	-
CCOc1ccc(NC(=O)C2CCN(S(=O)(=O)c3c(C)noc3/C=C/c3c(C)cc(C)cc3C)CC2)cc1	?	?	0	-
CCNC(=O)C1(C)CCN(C(=O)c2ccccc2F)C1 (stereo not given)	-98	0	-	-
COc1ccc(CNCC(O)COc2cccc3c2OC(C)(C)C3)cc1 (stereo not given)	-64	0	?	?
CNC(=S)N/N=C(\C)c1ccc2c(c1)OCO2	-104	0	-	-
Cc1cccn2c(=O)c(C=NCc3ccco3)c(Nc3ccc(SC(F)F)cc3)nc12	0	0	9.2µM	?
Cc1nn(-c2ccccn2)c2c1C(=O)C(Br)CC2 (stereo not given)	-	32µM	0	?
CCN1C(=O)C=CC1=O	-	-	0	28µM!
Cc1ccc(S(=O)(=O)NCc2ccc3c(c2)OCO3)cc1	0	-	-	-
Cc1cc(C)c(C(=O)/C=C/c2ccc(C(C)C)cc2)c(=O)[nH]1	-102.9	31.6µM	?	?
O=C(Nc1ccc2ccccc2c1)c1cnccn1	0	0	?	?
CCN1CCCC1CNC(=O)c1ccc2c(c1)NC(=O)/C(=C\c1ccccc1Cl)S2 (stereo not given)	-62.9	0	-	-
Cc1cc(C(=O)Cn2nc(C(=O)O)c3ccccc3c2=O)c(C)n1-c1ccc(OC(F)F)cc1	-65.9	0	-	-
COc1ccc(CCNc2oc(COc3ccccc3F)nc2C#N)cc1	0	0	0	0
